Results filed as inconclusive are left out. A number with no mark means an inactive call. Activity calls are given as the source filed them. Calls follow the shape of the dose curve; as a rule, active = well fitted inhibition curve with a large enough effect; inconclusive = small, poorly fitted or top-dose-only effect; inactive = flat fitted curve, though single readings scatter.
Test system: AA1029
Assay: qHTS profiling for inhibitors of Plasmodium falciparum proliferation (AID 504749); also: nearly all actives have a fitted effect of over 60% in size;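 as to activity, negative = inhibition: 0% = DMSO vehicle and full inhibition = artemisinin control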
Conditions: P. falciparum in erythrocytes, SYBR Green DNA, 72 h; series mostly up to 28.7 µM; activity, negative = inhibition: at the top concentration
Method in brief: (§1)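 SYBR Green fluorescence (ex 485 nm, em 535 nm) reports parasite DNA after 72 h compound exposure of infected red cells at 0.3% parasitemia, 2.5% hematocrit; signal normalized to 0.29 uM artemisinin and vehicle wells.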
Potency is read from the fitted curve at half-maximal effect.

**Q.** Cc1cc2c(cc1S(N)(=O)=O)S(=O)(=O)CCC2 was tested. Which “activity, negative = inhibition” value did it give?
**A.** 1.19% [at 12.8 µM]

**Q.** For CSc1ccc2c(c1)N(CCC1CCCCN1C)c1ccccc1S2 (stereo not drawn), which Potency is on record?
**A.** 10 µM (active)

**Q.** CCCc1c(OCCCCc2nn[nH]n2)ccc(C(C)=O)c1O was tested. Which “activity, negative = inhibition” value did it give?
**A.** -23.5%

**Q.** With CCCCN1CCCC[C@H]1C(=O)Nc1c(C)cccc1C as the molecule, how does the “activity, negative = inhibition” value read?
**A.** -25.7%

**Q.** Which “activity, negative = inhibition” value does the source give for O=C1NS(=O)(=O)c2ccccc21 here?
**A.** 1.57%

**Q.** With Cc1ccc2nc(N)[nH]c(=O)c2c1Sc1ccncc1 as the molecule, how does the Potency read?
**A.** 11.2 µM (active)

**Q.** Cc1cc(N)c2ccccc2[n+]1CCCCCCCCCC[n+]1c(C)cc(N)c2ccccc21 was tested. Which Potency did it give?
**A.** 0.316 µM (active)

**Q.** Which “activity, negative = inhibition” value does the source give for [Cl][In]([Cl])[Cl] here?
**A.** -13.5%

**Q.** With CCCCOc1cc(C(=O)OCCN(CC)CC)ccc1N as the molecule, how does the “activity, negative = inhibition” value read?
**A.** 7.03% [at 12.8 µM]

**Q.** How did the Potency turn out when OCCN1CCN(CCCN2c3ccccc3Sc3ccc(Cl)cc32)CC1 was run?
**A.** 3.55 µM (active)

Test system: AS120
Assay: as above
Conditions: P. falciparum in erythrocytes, SYBR Green DNA, 72 h; series mostly up to 28.7 µM; activity, negative = inhibition: at the top concentration
Method in brief: as §1

**Q.** How did the “activity, negative = inhibition” value turn out when Cc1cc2c(cc1S(N)(=O)=O)S(=O)(=O)CCC2 was run?
**A.** 3.08% [at 12.8 µM]

**Q.** NC1CCN(c2cccc(Cl)n2)CC1 was tested. Which “activity, negative = inhibition” value did it give?
**A.** -15.5%

**Q.** With CC(C(O)c1ccc(O)cc1)N1CCC(Cc2ccccc2)CC1 (stereo not drawn) as the molecule, how does the Potency read?
**A.** 8.91 µM (active)

**Q.** With CNC(=O)Oc1ccc2c(c1)[C@]1(C)CCN(C)[C@@H]1N2C as the molecule, how does the Potency read?
**A.** 2 µM (active)

**Q.** How did the “activity, negative = inhibition” value turn out when CCOC(CN1CCN(CC(C)C(=O)c2ccccc2)CC1)c1ccccc1 (stereo not drawn) was run?
**A.** -24.8%

**Q.** How did the Potency turn out when CSc1ccc2c(c1)N(CCC1CCCCN1C)c1ccccc1S2 (stereo not drawn) was run?
**A.** 11.2 µM (active)

**Q.** CC(C)(C)C(=O)C(Oc1ccc(Cl)cc1)n1ccnc1 (stereo not drawn) was tested. Which Potency did it give?
**A.** 10 µM (active)

**Q.** CCCc1c(OCCCCc2nn[nH]n2)ccc(C(C)=O)c1O was tested. Which “activity, negative = inhibition” value did it give?
**A.** -18%

**Q.** With CCCCN1CCCC[C@H]1C(=O)Nc1c(C)cccc1C as the molecule, how does the “activity, negative = inhibition” value read?
**A.** -18.1%

**Q.** How did the Potency turn out when COc1ccc2[nH]c(S(=O)Cc3ncc(C)c(OC)c3C)nc2n1 (stereo not drawn) was run?
**A.** 8.91 µM (active)

**Q.** Which “activity, negative = inhibition” value does the source give for O=C1NS(=O)(=O)c2ccccc21 here?
**A.** 2.43%

**Q.** Cc1ccc2nc(N)[nH]c(=O)c2c1Sc1ccncc1 was tested. Which Potency did it give?
**A.** 4.47 µM (active)

**Q.** How did the Potency turn out when Cc1cc(N)c2ccccc2[n+]1CCCCCCCCCC[n+]1c(C)cc(N)c2ccccc21 was run?
**A.** 7.94 µM (active)

**Q.** CCCCOc1cc(C(=O)OCCN(CC)CC)ccc1N was tested. Which “activity, negative = inhibition” value did it give?
**A.** 4.63% [at 12.8 µM]

**Q.** OCCN1CCN(CCCN2c3ccccc3Sc3ccc(Cl)cc32)CC1 was tested. Which Potency did it give?
**A.** 3.98 µM (active)

**Q.** How did the Potency turn out when Cc1c(O)cccc1C(=O)N[C@@H](CSc1ccccc1)[C@H](O)CN1C[C@H]2CCCC[C@H]2C[C@H]1C(=O)NC(C)(C)C was run?
**A.** 10 µM (active)

**Q.** With CNCCCC1c2ccccc2C=Cc2ccccc21 as the molecule, how does the “activity, negative = inhibition” value read?
**A.** -29.9% [at 12.8 µM]

Test system: ATS189
Assay: as above
Conditions: P. falciparum in erythrocytes, SYBR Green DNA, 72 h; series mostly up to 28.7 µM; activity, negative = inhibition: at the top concentration
Method in brief: as §1

**Q.** How did the “activity, negative = inhibition” value turn out when CN1CCN(C2Cc3ccccc3Sc3ccc(Cl)cc32)CC1 (stereo not drawn) was run?
**A.** -22.5%

**Q.** Cc1cc2c(cc1S(N)(=O)=O)S(=O)(=O)CCC2 was tested. Which “activity, negative = inhibition” value did it give?
**A.** 11.2% [at 12.8 µM]

**Q.** Which “activity, negative = inhibition” value does the source give for CCOc1nc2cccc(C(=O)O)c2n1Cc1ccc(-c2ccccc2-c2nn[nH]n2)cc1 here?
**A.** -24.5%

**Q.** How did the “activity, negative = inhibition” value turn out when NC1CCN(c2cccc(Cl)n2)CC1 was run?
**A.** -9.6%

**Q.** Which Potency does the source give for CC(C(O)c1ccc(O)cc1)N1CCC(Cc2ccccc2)CC1 (stereo not drawn) here?
**A.** 11.2 µM (active)

**Q.** How did the Potency turn out when CNC(=O)Oc1ccc2c(c1)[C@]1(C)CCN(C)[C@@H]1N2C was run?
**A.** 2.24 µM (active)

**Q.** With CC(C)(C)C(=O)C(Oc1ccc(Cl)cc1)n1ccnc1 (stereo not drawn) as the molecule, how does the Potency read?
**A.** 8.91 µM (active)

**Q.** CC(CN1c2ccccc2Sc2ccccc21)N(C)C (stereo not drawn) was tested. Which “activity, negative = inhibition” value did it give?
**A.** 12.7%

**Q.** How did the “activity, negative = inhibition” value turn out when O=C1NS(=O)(=O)c2ccccc21 was run?
**A.** -2.74%

**Q.** Which Potency does the source give for Cc1ccc2nc(N)[nH]c(=O)c2c1Sc1ccncc1 here?
**A.** 8.91 µM (active)

**Q.** Which Potency does the source give for Cc1cc(N)c2ccccc2[n+]1CCCCCCCCCC[n+]1c(C)cc(N)c2ccccc21 here?
**A.** 0.316 µM (active)

**Q.** CCCCOc1cc(C(=O)OCCN(CC)CC)ccc1N was tested. Which “activity, negative = inhibition” value did it give?
**A.** 4.53% [at 12.8 µM]

**Q.** How did the “activity, negative = inhibition” value turn out when CNCCCC1c2ccccc2C=Cc2ccccc21 was run?
**A.** -14.3% [at 12.8 µM]

Test system: ATS95
Assay: as above
Conditions: P. falciparum in erythrocytes, SYBR Green DNA, 72 h; series mostly up to 28.7 µM; activity, negative = inhibition: at the top concentration
Method in brief: as §1

**Q.** For CN1CCN(C2Cc3ccccc3Sc3ccc(Cl)cc32)CC1 (stereo not drawn), which “activity, negative = inhibition” value is on record?
**A.** -27.2%

**Q.** NC1CCN(c2cccc(Cl)n2)CC1 was tested. Which “activity, negative = inhibition” value did it give?
**A.** -17.7%

**Q.** With CCOC(CN1CCN(CC(C)C(=O)c2ccccc2)CC1)c1ccccc1 (stereo not drawn) as the molecule, how does the “activity, negative = inhibition” value read?
**A.** -23.8%

**Q.** CCCc1c(OCCCCc2nn[nH]n2)ccc(C(C)=O)c1O was tested. Which “activity, negative = inhibition” value did it give?
**A.** -10.8%

**Q.** With CN(C)CCCN1c2ccccc2Sc2ccc(Cl)cc21 as the molecule, how does the Potency read?
**A.** 11.2 µM (active)

Test system: C2A
Assay: as above
Conditions: P. falciparum in erythrocytes, SYBR Green DNA, 72 h; series mostly up to 28.7 µM; activity, negative = inhibition: at the top concentration
Method in brief: as §1

**Q.** CN1CCN(C2Cc3ccccc3Sc3ccc(Cl)cc32)CC1 (stereo not drawn) was tested. Which “activity, negative = inhibition” value did it give?
**A.** -18.5%

**Q.** How did the “activity, negative = inhibition” value turn out when Cc1cc2c(cc1S(N)(=O)=O)S(=O)(=O)CCC2 was run?
**A.** -0.872% [at 12.8 µM]

**Q.** For NC1CCN(c2cccc(Cl)n2)CC1, which “activity, negative = inhibition” value is on record?
**A.** -18.7%

**Q.** Which Potency does the source give for CC(C(O)c1ccc(O)cc1)N1CCC(Cc2ccccc2)CC1 (stereo not drawn) here?
**A.** 10 µM (active)

**Q.** Which Potency does the source give for CNC(=O)Oc1ccc2c(c1)[C@]1(C)CCN(C)[C@@H]1N2C here?
**A.** 1.78 µM (active)

**Q.** With CCOC(CN1CCN(CC(C)C(=O)c2ccccc2)CC1)c1ccccc1 (stereo not drawn) as the molecule, how does the “activity, negative = inhibition” value read?
**A.** -15.3%

**Q.** For CCCc1c(OCCCCc2nn[nH]n2)ccc(C(C)=O)c1O, which “activity, negative = inhibition” value is on record?
**A.** -11.1%

**Q.** Which “activity, negative = inhibition” value does the source give for CCCCN1CCCC[C@H]1C(=O)Nc1c(C)cccc1C here?
**A.** -9.62%

**Q.** Which “activity, negative = inhibition” value does the source give for CC(CN1c2ccccc2Sc2ccccc21)N(C)C (stereo not drawn) here?
**A.** 2.98%

**Q.** With O=C1NS(=O)(=O)c2ccccc21 as the molecule, how does the “activity, negative = inhibition” value read?
**A.** -8.04%

**Q.** Cc1ccc2nc(N)[nH]c(=O)c2c1Sc1ccncc1 was tested. Which Potency did it give?
**A.** 11.2 µM (active)

**Q.** For Cc1cc(N)c2ccccc2[n+]1CCCCCCCCCC[n+]1c(C)cc(N)c2ccccc21, which Potency is on record?
**A.** 0.282 µM (active)

**Q.** Which “activity, negative = inhibition” value does the source give for [Cl][In]([Cl])[Cl] here?
**A.** -24.4%

**Q.** Which “activity, negative = inhibition” value does the source give for CCCCOc1cc(C(=O)OCCN(CC)CC)ccc1N here?
**A.** -3.01% [at 12.8 µM]

**Q.** CN(C)CCN(Cc1ccccc1)c1ccccn1 was tested. Which “activity, negative = inhibition” value did it give?
**A.** -8.84%

**Q.** How did the “activity, negative = inhibition” value turn out when OCCN1CCN(CCCN2c3ccccc3Sc3ccc(Cl)cc32)CC1 was run?
**A.** -24.4% [at 12.8 µM]

**Q.** For Cc1c(O)cccc1C(=O)N[C@@H](CSc1ccccc1)[C@H](O)CN1C[C@H]2CCCC[C@H]2C[C@H]1C(=O)NC(C)(C)C, which “activity, negative = inhibition” value is on record?
**A.** -24.5%

**Q.** How did the “activity, negative = inhibition” value turn out when CNCCCC1c2ccccc2C=Cc2ccccc21 was run?
**A.** -12% [at 12.8 µM]
